Laboratory results from PubChem BioAssay (NCATS).
Results filed as inconclusive are left out. The source made the active and inactive calls. Calls come from the whole dose curve; as a rule, active = well fitted curve in the direction sought with a large enough effect; inconclusive = small, poorly fitted or top-dose-only effect, or another doubt; inactive = no such curve, though single readings can be large; an effect the other way counts as inactive or inconclusive.

Key:
[1] = biological target: Rap guanine nucleotide exchange factor 3 (Homo sapiens) (UniProt O95398); assay: Confirmatory qHTS for antagonist of cAMP-regulated guanine nucleotide exchange factor 3 (EPAC1) (AID 1645880); note: nearly all actives have a fitted effect of over 55% in size; note: potency is the fitted concentration of half-maximal effect
Chain of Rap guanine nucleotide exchange factor 3 (Homo sapiens) (O95398 whole entry, looked up): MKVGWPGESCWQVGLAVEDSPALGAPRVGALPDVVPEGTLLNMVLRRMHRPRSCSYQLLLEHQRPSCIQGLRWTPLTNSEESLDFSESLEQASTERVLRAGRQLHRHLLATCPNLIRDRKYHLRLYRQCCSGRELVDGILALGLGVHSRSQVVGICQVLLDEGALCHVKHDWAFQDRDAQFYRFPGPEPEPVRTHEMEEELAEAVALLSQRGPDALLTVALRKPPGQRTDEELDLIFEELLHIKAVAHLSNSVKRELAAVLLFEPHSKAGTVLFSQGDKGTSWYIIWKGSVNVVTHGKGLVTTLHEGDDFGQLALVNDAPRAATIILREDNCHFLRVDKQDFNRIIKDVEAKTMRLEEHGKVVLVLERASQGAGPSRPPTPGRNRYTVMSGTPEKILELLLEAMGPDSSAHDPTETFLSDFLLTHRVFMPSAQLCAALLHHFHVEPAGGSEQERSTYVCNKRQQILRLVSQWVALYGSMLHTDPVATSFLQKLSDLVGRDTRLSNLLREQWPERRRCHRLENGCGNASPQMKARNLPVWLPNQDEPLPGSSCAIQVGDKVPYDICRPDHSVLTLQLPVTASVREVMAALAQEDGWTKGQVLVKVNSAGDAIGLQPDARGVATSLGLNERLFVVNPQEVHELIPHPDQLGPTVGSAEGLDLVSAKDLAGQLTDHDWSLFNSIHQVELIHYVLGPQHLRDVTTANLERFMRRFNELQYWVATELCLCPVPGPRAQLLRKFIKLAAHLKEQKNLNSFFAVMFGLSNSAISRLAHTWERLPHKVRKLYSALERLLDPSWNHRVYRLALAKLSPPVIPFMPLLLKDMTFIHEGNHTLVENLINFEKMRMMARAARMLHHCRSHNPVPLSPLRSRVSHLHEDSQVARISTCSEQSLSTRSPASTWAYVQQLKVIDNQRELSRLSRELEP
In short: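 Nucleotide exchange uses 100 nM EPAC1, 250 nM RAP1B-BODIPY-GDP and 50 uM GDP, with compounds in a concentration-titration series. After 5 min at room temperature, fluorescence (480 nm ex/540 nm em) is read every 5 min for 30 min. Data are normalized to control ATA and DMSO.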

[2] = biological target: Rap guanine nucleotide exchange factor 3 (Homo sapiens) (UniProt O95398); assay: Confirmatory qHTS for agonist of cAMP-regulated guanine nucleotide exchange factor 3 (EPAC1) (AID 1645881);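 note: EPAC1 catalysed release of BODIPY-GDP from Rap1B seen as fluorescence loss; 100% = effect of cAMP agonist control; nearly all actives have a fitted effect of over 75% in size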
[3] = biological target: Rap guanine nucleotide exchange factor 4 (Homo sapiens) (UniProt Q8WZA2); assay: Confirmatory qHTS for agonist of cAMP-regulated guanine nucleotide exchange factor 4 (EPAC2) (AID 1645884);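 note: nucleotide exchange releases bodipy-GDP from Rap1 and this lowers its fluorescence; % is set by controls: 0 for no effect and ±100 for the full control effect; nearly all actives have a fitted effect of over 65% in size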
Chain of Rap guanine nucleotide exchange factor 4 (Homo sapiens) (Q8WZA2 whole entry, looked up): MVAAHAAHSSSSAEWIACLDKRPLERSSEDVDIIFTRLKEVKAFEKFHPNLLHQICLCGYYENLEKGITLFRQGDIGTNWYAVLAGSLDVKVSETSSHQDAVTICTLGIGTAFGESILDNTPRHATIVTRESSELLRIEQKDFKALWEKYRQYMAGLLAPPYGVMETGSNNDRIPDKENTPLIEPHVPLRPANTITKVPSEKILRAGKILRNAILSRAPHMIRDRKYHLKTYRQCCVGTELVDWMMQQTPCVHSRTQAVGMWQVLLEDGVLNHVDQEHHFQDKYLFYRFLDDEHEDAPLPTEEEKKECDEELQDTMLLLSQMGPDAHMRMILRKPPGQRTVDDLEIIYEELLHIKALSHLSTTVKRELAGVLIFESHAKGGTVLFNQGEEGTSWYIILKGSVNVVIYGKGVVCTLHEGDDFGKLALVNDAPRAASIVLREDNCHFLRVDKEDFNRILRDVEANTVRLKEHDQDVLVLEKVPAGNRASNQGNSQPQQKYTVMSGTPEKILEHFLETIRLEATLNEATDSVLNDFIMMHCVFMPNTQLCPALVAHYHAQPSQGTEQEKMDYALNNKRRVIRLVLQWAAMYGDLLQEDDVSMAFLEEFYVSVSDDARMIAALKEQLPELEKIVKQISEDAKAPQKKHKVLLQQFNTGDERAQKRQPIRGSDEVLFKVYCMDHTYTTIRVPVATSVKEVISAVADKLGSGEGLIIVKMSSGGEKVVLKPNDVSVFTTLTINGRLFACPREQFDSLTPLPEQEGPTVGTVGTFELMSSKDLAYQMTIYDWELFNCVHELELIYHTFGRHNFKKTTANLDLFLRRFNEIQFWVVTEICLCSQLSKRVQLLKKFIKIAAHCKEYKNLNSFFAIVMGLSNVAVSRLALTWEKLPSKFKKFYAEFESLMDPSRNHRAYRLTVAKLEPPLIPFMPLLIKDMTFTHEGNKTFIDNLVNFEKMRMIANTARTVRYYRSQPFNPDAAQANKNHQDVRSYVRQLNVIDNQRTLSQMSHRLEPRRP

[4] = biological target: Rap guanine nucleotide exchange factor 4 (Homo sapiens) (UniProt Q8WZA2); assay: Confirmatory qHTS for antagonist of cAMP-regulated guanine nucleotide exchange factor 4 (EPAC2) (AID 1645885); note: nearly all actives have a fitted effect of over 25% in size; note: potency is the fitted concentration of half-maximal effect; for activity change, negative = inhibition: % is set by controls: 0 for no effect and ±100 for the full control effect
[5] = biological target: Rap guanine nucleotide exchange factor 3 (Homo sapiens) (UniProt O95398); assay: Counterscreen qHTS for antagonist of cAMP-regulated guanine nucleotide exchange factor 3 (EPAC1) (AID 1645888);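 note: fluorescence loss as bound BODIPY-GDP is released from Rap1B; % of control where 0% means no effect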
In short: (§1)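 Rap1B-BODIPY-GDP 250 nM + GDP 50 uM; cpds 7-pt, final 9.74 nM–152 uM (activator mode) or from 7.32 nM upwards (inhibitor mode); RT; FI 480/540 nm at 5 and 30 min, then ± cAMP, reread.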

[6] = biological target: Rap guanine nucleotide exchange factor 3 (Homo sapiens) (UniProt O95398); assay: Counterscreen qHTS for agonist of cAMP-regulated guanine nucleotide exchange factor 3 (EPAC1) (AID 1645889); note: % of control where 0% means no effect; nearly all actives have a fitted effect of over 40% in size
In short: as §1

O=S(c1ccc2ccccc2c1)c1cnns1 (stereo unspecified)
inactive: Potency [1] | Potency [2] | Potency [3] | Potency [4] | Potency [5]

N#CC(=Cc1ccc(-c2ccccc2)cc1)C(=O)c1ccccc1
active: Potency [1] 39.8 µM
inactive: Potency [2] | activation [3] 0.543% [at 17.1 µM, percent relative to cAMP agonist control] | Potency [4] | activity change, negative = inhibition [5] -16.6% [at 30.8 µM]

O=C(Cc1ccccc1Cl)Nc1ccc(S(=O)(=O)Nc2nccs2)cc1
inactive: Potency [1] | Potency [2] | Potency [3] | Potency [4] | Potency [5]

COCCn1c(=N)c(C(=O)NC2CCCC2)cc2c(=O)n3cc(C)ccc3nc21
inactive: Potency [1] | Potency [2] | Potency [3] | Potency [4] | Potency [5]

COc1cnc(-c2ccccn2)nc1Oc1cccc(Cl)c1
inactive: Potency [1] | Potency [2] | Potency [3] | Potency [5]
active: Potency [4] 10.7 µM

COc1cc(S(=O)(=O)Nc2ccccc2C)ccc1Cl
inactive: Potency [1] | Potency [2] | Potency [3] | Potency [4] | Potency [5]

CC1(C(=O)Nc2ccc(Cl)cc2)Cc2c(-c3cccc(C(N)=O)c3)ccnc2O1 (stereo unspecified)
inactive: Potency [1] | Potency [2] | activation [3] 9.22% [at 17.1 µM, percent relative to cAMP agonist control] | Potency [4] | activity change, negative = inhibition [5] 3.15% [at 30.8 µM]

CCC(C)N(C(=O)COC(=O)C1CCN(S(=O)(=O)c2ccc(C)c(C)c2)CC1)C1CCS(=O)(=O)C1 (stereo unspecified)
inactive: Potency [1] | Potency [2] | Potency [3] | Potency [4] | Potency [5]

O=C(Nc1ccccc1N1CCOCC1)c1cccc2c(Br)cccc12
inactive: Potency [1] | Potency [2] | Potency [3] | Potency [4] | Potency [5]

Cc1ccc2c(c1)C(c1ccccc1)CC(=O)O2 (stereo unspecified)
active: Potency [4] 37.9 µM
inactive: Potency [1] | Potency [2] | Potency [3] | Potency [5]

CCOc1ccc(NCc2nc3ccccc3n2CCOc2ccccc2)cc1
inactive: Potency [1] | Potency [2] | activation [3] 16.9% [at 17.1 µM, percent relative to cAMP agonist control] | Potency [4] | activity change, negative = inhibition [5] 4.92% [at 30.8 µM]

COC(=O)c1[nH]c2cc(C)ccc2c1NC(=O)CN1CCCc2ccccc21
inactive: Potency [1] | Potency [2] | Potency [3] | Potency [4] | Potency [5]

COc1ccc(C(=O)COC(=O)CCN2C(=O)C3CC=CCC3C2=O)c(OC)c1 (stereo unspecified)
inactive: Potency [1] | Potency [2] | activation [3] 1.05% [at 17.1 µM, percent relative to cAMP agonist control] | Potency [4] | activity change, negative = inhibition [5] -27.6% [at 30.8 µM]

COc1ccc(-n2nnnc2SCC(=O)c2ccc(O)c(O)c2)cc1
active: Potency [1] 9.53 µM
inactive: Potency [2] | Potency [3] | Potency [4] | Potency [5]

Cc1cc(OC(C)C(=O)NCCc2c[nH]c3ccccc23)c2c(C)cc(=O)oc2c1 (stereo unspecified)
inactive: Potency [1] | Potency [2] | Potency [3] | Potency [4] | Potency [5]

Cc1ccc(NC(=O)c2ccc(Cl)cc2Cl)c(C(=O)c2ccccc2)c1
inactive: Potency [1] | Potency [2] | Potency [3] | outcome [4] inactive [at 12.7 µM] | Potency [5]

Cc1c(NC(=O)/C=C/c2cn(-c3ccccc3)nc2-c2ccccc2)c(=O)n(-c2ccccc2)n1C
inactive: Potency [1] | Potency [2] | activation [3] 0% [at 17.1 µM, percent relative to cAMP agonist control] | Potency [4] | activity change, negative = inhibition [5] -4.59% [at 30.8 µM]

Cc1cccc(Cc2cnc(N3C(=N)SC(c4ccccc4)C3=O)s2)c1 (stereo unspecified)
inactive: Potency [1] | Potency [2] | Potency [3] | Potency [4] | Potency [5]

COCCCN1C(=O)C(CC(=O)NCc2cccc3ccccc23)CC(C(=O)N2CCCCCC2)=C1C (stereo unspecified)
inactive: Potency [1] | Potency [2] | Potency [3] | Potency [4] | Potency [5]

CCOc1c(S(=O)(=O)N2CCCC2)ccc(Cl)c1Cl
inactive: Potency [1] | Potency [2] | Potency [3] | Potency [4] | Potency [5]

Cc1cc(C)c(S(=O)(=O)N2CCCCC2CCNC(=O)C(=O)NCC2CCCO2)c(C)c1 (stereo unspecified)
inactive: Potency [1] | Potency [2] | activation [3] 2.27% [at 17.1 µM, percent relative to cAMP agonist control] | Potency [4] | activity change, negative = inhibition [5] 6.58% [at 30.8 µM]

COc1ccccc1C(CC(=O)N1CCCC1)c1ccc2c(c1)OCO2 (stereo unspecified)
inactive: Potency [1] | Potency [2] | activation [3] 2.08% [at 17.1 µM, percent relative to cAMP agonist control] | Potency [4] | activity change, negative = inhibition [5] -9.86% [at 30.8 µM]

Cc1ccc(NC(=O)c2ccc(S(=O)(=O)N3CCCCCC3)cc2)nc1
inactive: Potency [1] | Potency [2] | activation [3] 5.15% [at 17.1 µM, percent relative to cAMP agonist control] | Potency [4] | activity change, negative = inhibition [5] -5.55% [at 30.8 µM]

O=C(CSCC(=O)N1CCOCC1)Nc1nc(-c2ccccc2)cs1
inactive: Potency [1] | Potency [2] | Potency [3] | Potency [5] | Potency [6]
active: Potency [4] 84.9 µM

Cc1ccccc1S(=O)(=O)N1C(c2ccc(Cl)c(Cl)c2)CC=C(C(=O)O)C1c1cccc(Br)c1 (stereo unspecified)
active: Potency [1] 75.7 µM
inactive: Potency [2] | Potency [3] | Potency [4] | Potency [5] | Potency [6]

CCCN1CCN(S(=O)(=O)c2ccc3c(c2)NC(=O)C(C)C(=O)N3)CC1 (stereo unspecified)
inactive: Potency [1] | Potency [2] | Potency [3] | Potency [4] | Potency [5]

CCOc1ccc(NS(=O)(=O)c2cc3c(cc2C)N(C)CCO3)cc1
inactive: Potency [1] | Potency [2] | activation [3] 7.18% [at 17.1 µM, percent relative to cAMP agonist control] | Potency [4] | activity change, negative = inhibition [5] -12% [at 30.8 µM]

Cc1ccc(N(CCC#N)C(=O)COC(=O)c2ccccc2SCC(=O)N2CCCC2)cc1
inactive: Potency [1] | Potency [2] | Potency [3] | Potency [4] | Potency [5]

COc1cccc(C2=NN(C(=O)c3ccco3)C(O)(C(F)(F)F)C2)c1 (stereo unspecified)
inactive: Potency [1] | Potency [2] | activation [3] 1.71% [at 17.1 µM, percent relative to cAMP agonist control] | Potency [4] | activity change, negative = inhibition [5] -10.8% [at 30.8 µM]

CCOc1ccc(CCNC(=O)c2ccc3c(=O)[nH]c4c(C(=O)NC(C)C)sc(=S)n4c3c2)cc1
inactive: Potency [2] | Potency [3] | Potency [4] | Potency [5]
active: Potency [1] 21.3 µM

CCCC[C@@H]1CNC(=O)C(=O)N1CCc1cccc(F)c1
inactive: Potency [1] | Potency [2] | activation [3] 9.22% [at 17.1 µM, percent relative to cAMP agonist control] | Potency [4] | activity change, negative = inhibition [5] -3.55% [at 30.8 µM]

Cc1c(C(=O)N2CCCCC2)oc2ccc(Br)cc12
inactive: Potency [1] | Potency [2] | Potency [3] | Potency [4] | Potency [5] | Potency [6]

Cc1cccc(-n2nc(C)c(C(=O)Nc3cc(C)ccc3C)c2-n2cccc2)c1
inactive: Potency [1] | Potency [2] | Potency [3] | Potency [4] | Potency [5]

O=S(=O)(NCc1ccco1)c1ccc(Cl)cc1Cl
inactive: Potency [1] | Potency [2] | activation [3] 3.78% [at 17.1 µM, percent relative to cAMP agonist control] | Potency [4] | activity change, negative = inhibition [5] -9.1% [at 30.8 µM]

CCOC(=O)[C@H]1Nc2ccc(Cl)cc2[C@@H]2[C@H]1C1CC(c3ccccc31)N2C(=O)OCc1ccccc1 (stereo partly specified)
inactive: Potency [1] | Potency [2] | activation [3] 1.97% [at 17.1 µM, percent relative to cAMP agonist control] | Potency [4] | activity change, negative = inhibition [5] 4.44% [at 30.8 µM]

COc1ccc2ccccc2c1C(=O)/C=C\c1ccoc1
active: Potency [1] 42.6 µM
inactive: Potency [2] | Potency [3] | Potency [4] | Potency [5]

CC(=C\c1ccccc1)/C=C1/SC(=S)N(CCCC(=O)O)C1=O
inactive: Potency [2] | Potency [3] | Potency [4] | Potency [5]
active: Potency [1] 84.9 µM

Nc1nc2c(ncn2[C@@H]2O[C@H](CNCc3ccccc3)[C@@H](O)[C@H]2O)c(=O)[nH]1
inactive: Potency [1] | Potency [2] | Potency [3] | Potency [4] | Potency [5]

Cc1cccc(C(=O)Nc2ccc3c(c2)ncn3C)c1
inactive: Potency [1] | Potency [2] | Potency [3] | Potency [4] | Potency [5]

C[C@H]1CN([C@@H](C)CO)C(=O)c2cccc(NS(=O)(=O)c3ccc(Cl)cc3)c2O[C@@H]1CN(C)CC1CCCCC1
inactive: Potency [1] | Potency [2] | activation [3] 0% [at 17.1 µM, percent relative to cAMP agonist control] | Potency [4] | activity change, negative = inhibition [5] 0.127% [at 30.8 µM]

Cc1c(Cl)ccc2c(C(=O)O)cc(-c3ccccc3)nc12
inactive: Potency [1] | Potency [2] | activation [3] 9.62% [at 17.1 µM, percent relative to cAMP agonist control] | Potency [4] | activity change, negative = inhibition [5] 5.51% [at 30.8 µM]

COc1ccc(OC)c(NC(=O)Cc2c(C(=O)O)n(C)c3ccc(C)cc23)c1
inactive: Potency [1] | Potency [2] | Potency [3] | Potency [4] | Potency [5] | Potency [6]

CCC(=O)N1N=C(c2cccs2)CC1c1ccc(OC)cc1 (stereo unspecified)
inactive: Potency [1] | Potency [2] | Potency [3] | Potency [4] | Potency [5]

CCCCCN(C(=O)CCC(=O)OCc1ccc(C(C)C)cc1)c1c(N)n(CCCC)c(=O)[nH]c1=O
inactive: Potency [1] | Potency [2] | Potency [3] | Potency [4] | Potency [5] | Potency [6]

COc1ccc(CCNC(=O)CCc2nc3sc4c(c3c(=O)[nH]2)CCCC4)cc1
active: Potency [1] 84.9 µM | Potency [4] 4.78 µM
inactive: Potency [2] | Potency [3] | Potency [5] | Potency [6]
